Laboratory results reported in PubChem BioAssay AID1159580 (chemical genetic matrix, 2015).
Among all 5,500 compounds or so, about 2,000 (36%) were called active. Another 18% or so got no clear call; they are omitted. No stated cut-off is given here; in the data, active means normalized growth mostly below about 0.91 (no sharp cut-off); inconclusive means no clear call, values can overlap the other calls; inactive means mostly above about 0.92. This is one part of the list.

Assay: chemical genetic growth profiling, strain panel (AID 1159580);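 further: tested at 20 µM; growth read once vehicle control cultures reached saturation at 30 °C; 1 = growth at the plate median or of vehicle wells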
Conditions: growth OD

Measured: normalized growth

OCc1ccccc1O
inactive: S. cerevisiae deletion strains, locus YKL068W, stronger effect = lower value 0.994 | S. cerevisiae deletion strains, locus YKL085W, strain MDH1 (second series), stronger effect = lower value 0.992 | S. cerevisiae deletion strains, locus YKL085W, strain MDH1, stronger effect = lower value 0.992 | S. cerevisiae deletion strains, locus YKL160W, strain elf1, stronger effect = lower value 1.04 | S. cerevisiae deletion strains, locus YKL190W, strain CNB1, stronger effect = lower value 1.01 | S. cerevisiae deletion strains, locus YKR001C, strain vps1, stronger effect = lower value 0.989 | S. cerevisiae deletion strains, locus YKR026C, strain gcn3, stronger effect = lower value 1.02 | S. cerevisiae deletion strains, locus YKR091W, strain srl3, stronger effect = lower value 1.01 | S. cerevisiae deletion strains, locus YLL001W, strain dnm1, stronger effect = lower value 1.01 | S. cerevisiae deletion strains, locus YLL026W, stronger effect = lower value 1 | S. cerevisiae deletion strains, locus YLL041C, strain sdh2, stronger effect = lower value 1.01 | S. cerevisiae deletion strains, locus YLR027C, strain aat2, stronger effect = lower value 1.02 | S. cerevisiae deletion strains, locus YLR039C, strain RIC1, stronger effect = lower value 0.988 | S. cerevisiae deletion strains, locus YLR058C, strain SHM2, stronger effect = lower value 1.02 | S. cerevisiae deletion strains, locus YLR102C, strain apc9, stronger effect = lower value 0.981 | S. cerevisiae deletion strains, locus YLR113W, strain HOG1, stronger effect = lower value 1.03 | S. cerevisiae deletion strains, locus YLR221C, strain rsa3, stronger effect = lower value 1.02 | S. cerevisiae deletion strains, locus YLR258W, strain gsy2, stronger effect = lower value 1.02 | S. cerevisiae deletion strains, locus YLR262C, strain YPT6 (second series), stronger effect = lower value 1.06 | S. cerevisiae deletion strains, locus YLR262C, strain YPT6, stronger effect = lower value 1.04 | S. cerevisiae deletion strains, locus YLR268W, strain sec22, stronger effect = lower value 0.969 | S. cerevisiae deletion strains, locus YLR320W, strain mms22, stronger effect = lower value 1.02 | S. cerevisiae deletion strains, locus YLR330W, strain CHS5, stronger effect = lower value 1.01 | S. cerevisiae deletion strains, locus YLR342W, strain FKS1 (second series), stronger effect = lower value 1.01 | S. cerevisiae deletion strains, locus YLR342W, strain FKS1, stronger effect = lower value 1.03 | S. cerevisiae deletion strains, locus YLR357W, strain rsc2, stronger effect = lower value 1.08 | S. cerevisiae deletion strains, locus YLR370C, strain arc18, stronger effect = lower value 1.01 | S. cerevisiae deletion strains, locus YLR371W, strain rom2, stronger effect = lower value 0.989 | S. cerevisiae deletion strains, locus YLR384C, strain iki3, stronger effect = lower value 1.01 | S. cerevisiae deletion strains, locus YLR418C, strain cdc73, stronger effect = lower value 0.962 | S. cerevisiae deletion strains, locus YML016C, strain PPZ1, stronger effect = lower value 1.02 | S. cerevisiae deletion strains, locus YML032C, strain rad52, stronger effect = lower value 0.979 | S. cerevisiae deletion strains, locus YML120C, strain ndi1, stronger effect = lower value 1.01 | S. cerevisiae deletion strains, locus YML124C, strain tub3, stronger effect = lower value 0.997 | S. cerevisiae deletion strains, locus YMR058W, strain fet3, stronger effect = lower value 1.02 | S. cerevisiae deletion strains, locus YMR078C, strain ctf18, stronger effect = lower value 0.993 | S. cerevisiae deletion strains, locus YMR125W, strain sto1, stronger effect = lower value 1.01 | S. cerevisiae deletion strains, locus YMR129W, stronger effect = lower value 1.03 | S. cerevisiae deletion strains, locus YMR205C, strain PFK2, stronger effect = lower value 1.03 | S. cerevisiae deletion strains, locus YMR223W, strain ubp8, stronger effect = lower value 0.994 | S. cerevisiae deletion strains, locus YMR231W, strain pep5, stronger effect = lower value 1.01 | S. cerevisiae deletion strains, locus YMR263W, strain SAP30, stronger effect = lower value 1.02 | S. cerevisiae deletion strains, locus YMR307W, strain GAS1, stronger effect = lower value 1.01 | S. cerevisiae deletion strains, locus YNL067W, strain RPL9B, stronger effect = lower value 1.01 | S. cerevisiae deletion strains, locus YNL071W, strain lat1, stronger effect = lower value 1.04 | S. cerevisiae deletion strains, locus YNL128W, strain TEP1, stronger effect = lower value 1.02 | S. cerevisiae deletion strains, locus YNL153C, strain GIM3, stronger effect = lower value 1.01 | S. cerevisiae deletion strains, locus YNL183C, strain NPR1, stronger effect = lower value 1 | S. cerevisiae deletion strains, locus YNL209W, strain ssb2, stronger effect = lower value 1.02 | S. cerevisiae deletion strains, locus YNL233W, strain BNI4, stronger effect = lower value 1.01 | S. cerevisiae deletion strains, locus YNL248C, strain rpa49, stronger effect = lower value 1.04 | S. cerevisiae deletion strains, locus YNL250W, strain rad50, stronger effect = lower value 0.986 | S. cerevisiae deletion strains, locus YNL271C, strain bni1, stronger effect = lower value 0.98 | S. cerevisiae deletion strains, locus YNL298W, strain CLA4, stronger effect = lower value 0.981 | S. cerevisiae deletion strains, locus YNL307C, strain MCK1, stronger effect = lower value 0.989 | S. cerevisiae deletion strains, locus YNL322C, strain KRE1 (second series), stronger effect = lower value 1.03 | S. cerevisiae deletion strains, locus YNL322C, strain KRE1, stronger effect = lower value 1.01 | S. cerevisiae deletion strains, locus YNR049C, strain mso1, stronger effect = lower value 1.02 | S. cerevisiae deletion strains, locus YNR052C, strain pop2, stronger effect = lower value 0.989 | S. cerevisiae deletion strains, locus YOL006C, strain TOP1, stronger effect = lower value 1.06 | S. cerevisiae deletion strains, locus YOL012C, strain htz1 0.829 | S. cerevisiae deletion strains, locus YOL147C, strain pex11, stronger effect = lower value 0.985 | S. cerevisiae deletion strains, locus YOR001W, strain rrp6, stronger effect = lower value 1.03 | S. cerevisiae deletion strains, locus YOR061W, strain CKA2, stronger effect = lower value 1.02 | S. cerevisiae deletion strains, locus YOR069W, strain VPS5, stronger effect = lower value 1.01 | S. cerevisiae deletion strains, locus YOR070C, strain gyp1, stronger effect = lower value 1.03 | S. cerevisiae deletion strains, locus YOR080W, strain dia2, stronger effect = lower value 1.02 | S. cerevisiae deletion strains, locus YOR083W, strain WHI5, stronger effect = lower value 1.02 | S. cerevisiae deletion strains, locus YOR106W, strain vam3, stronger effect = lower value 1.01 | S. cerevisiae deletion strains, locus YOR136W, strain idh2, stronger effect = lower value 0.992 | S. cerevisiae deletion strains, locus YOR144C, strain elg1, stronger effect = lower value 0.991 | S. cerevisiae deletion strains, locus YOR184W, strain ser1, stronger effect = lower value 0.984 | S. cerevisiae deletion strains, locus YOR231W, strain MKK1, stronger effect = lower value 1.03 | S. cerevisiae deletion strains, locus YOR265W, strain rbl2, stronger effect = lower value 1 | S. cerevisiae deletion strains, locus YOR270C, strain vph1, stronger effect = lower value 1.03 | S. cerevisiae deletion strains, locus YOR290C, strain snf2, stronger effect = lower value 1.01 | S. cerevisiae deletion strains, locus YOR316C, strain cot1, stronger effect = lower value 0.996 | S. cerevisiae deletion strains, locus YPL051W, strain arl3, stronger effect = lower value 1.03 | S. cerevisiae deletion strains, locus YPL078C, strain atp4, stronger effect = lower value 1.02 | S. cerevisiae deletion strains, locus YPL106C, strain sse1, stronger effect = lower value 1.07 | S. cerevisiae deletion strains, locus YPL240C, strain hsp82, stronger effect = lower value 1.01 | S. cerevisiae deletion strains, locus YPL241C, strain CIN2, stronger effect = lower value 1.01 | S. cerevisiae deletion strains, locus YPL256C, strain CLN2, stronger effect = lower value 1.07 | S. cerevisiae deletion strains, locus YPR119W, strain clb2, stronger effect = lower value 0.986 | S. cerevisiae deletion strains, locus YPR141C, strain kar3, stronger effect = lower value 0.992 | S. cerevisiae deletion strains, locus YPR163C, strain tif3, stronger effect = lower value 0.994 | S. cerevisiae deletion strains, locus YPR167C, strain met16, stronger effect = lower value 0.989 | S. cerevisiae deletion strains, strain wtn01, stronger effect = lower value 0.973 | S. cerevisiae strains, strain wild type, stronger effect = lower value 1.01
